This is a sample that favours compounds with a hit; in the whole collection about 12% have one here.
HP1b chromo inh = blocks HP1-beta chromodomain binding to methylated histone tails. P83916. AlphaScreen HP1-beta / biotin-H3K9me3 peptide binding. Potency, µM (series often up to 114 µM), usual class: inhibitors. hit rate 0.56% among 390,000. AID 540317; note: nearly all actives have a fitted effect of over 70% in size
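AlphaScreen: HP1-beta (50 nM) preformed 30 min with biotin-H3(1-18)K9me3 peptide (50 nM) in PBS pH 7.4, 0.01% Tween-20. Compound added for 30 min at RT, then streptavidin donor/nickel chelate acceptor beads (10 ug/mL) for 30 min.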
BAZ2B block = blocks human BAZ2B; Q9UIF8; AlphaScreen BAZ2B-H3K14Ac peptide displacement; Potency, µM (highest dose often 114 µM), most hits filed as inhibitors; hit rate 4.4% among 360,000; AID 504333; note: nearly all actives have a fitted effect of over 60% in size
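Inhibition is scored as reduced AlphaScreen emission. The BAZ2B/b-H3(5-23)K14Ac complex (50 nM each) in PBS pH 7.4, 0.01% Tween-20 meets compound (up to 110 uM) for 30 min at RT before bead addition.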
Sfp PPTase inh = blocks B. subtilis Sfp PPTase activity; hit rate 3.5% among 310,000; Q9F4F7; Potency, µM, usual class: inhibitors; AID 1490; Biochemical Sfp PPTase activity, qHTS;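 note: the enzyme is Sfp with the accession as filed and its product quenches rhodamine fluorescence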
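Reaction rates are the 30-min fluorescence difference (ex 525, em 598 nm) in wells containing 15 nM Sfp, 5 uM rhodamine-CoA and 12.5 uM BHQ-2-YbbR at pH 7.6 with 10 mM MgCl2.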
L3MBTL1 inh = blocks human L3MBTL1; Q9Y468; AlphaScreen L3MBTL1–H3K9me1 peptide binding; Potency, µM (top dose mostly 57.1 µM), actives largely listed as inhibitors; hit rate 0.66% among 230,000; AID 485360; note: nearly all actives have a fitted effect of over 60% in size
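L3MBTL1 50 nM + b-AHA-H3(1-15)K9me1 75 nM, 30 min RT; compound added, 30 min RT; streptavidin donor/Ni-chelate acceptor beads 10 ug/mL each final, 30 min RT dark; AlphaScreen read.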
G9a inh = G9a (human) methyltransferase inhibition; Q96KQ7; G9a H3K9 monomethylation, AlphaScreen, 2 h; Potency, µM (titrated, usually from 102 µM), actives largely listed as inhibitors; hit rate 8.8% among 350,000; note: nearly all actives have a fitted effect of over 75% in size
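G9a (20 nM) was preincubated 15 min with compound, then reacted 2 h at room temperature with 500 nM biotin-H3K9 peptide and 20 µM SAM. Monomethyl-H3K9 detected by AlphaScreen using anti-H3K9me1 antibody.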
JMJD2A Tudor inh = JMJD2A Tudor domain (human) inhibition. O75164. AlphaScreen JMJD2A-Tudor / H3K4me3 peptide binding. Potency, µM (series often up to 114 µM), actives largely listed as inhibitors. hit rate 4.4% among 390,000. AID 504339; note: nearly all actives have a fitted effect of over 50% in size
A number is an active result; . = inactive; ? = inconclusive; / = no result shown; [ ] = remark or other dose. Calls come from the whole dose curve; as a rule, active = well fitted curve in the direction sought with a large enough effect; inconclusive = small, poorly fitted or top-dose-only effect, or another doubt; inactive = no such curve, though single readings can be large; an effect the other way counts as inactive or inconclusive.

SMILES | HP1b chromo inh | BAZ2B block | Sfp PPTase inh | L3MBTL1 inh | G9a inh | JMJD2A Tudor inh
CC1CN(C(=O)c2ccc(S(=O)(=O)Nc3ccccc3F)cc2)CC(C)O1 (centres undefined) | . | . | / | . | . | .
CNC(=O)Oc1ccc2c(c1)C1(C)CCN(C)C1N2C (centres undefined) | / | / | . | / | / | /
CCOC(=O)C1CCN(/C=C2/C(=O)NC(=S)N(c3ccccc3F)C2=O)CC1 | . | . | . | . | / | .
CN(CCc1ccc(Cl)c(Cl)c1)[C@@H]1CCCC[C@@H]1N1CCCC1 | / | / | . | / | . | /
COc1ccccc1C(=O)Nc1ccc2nc(SCC(=O)N3CCCc4ccccc43)sc2c1 | . | . | / | / | . | .
COc1cccc(NC(=O)[C@@H](NC(=O)N2C[C@H]3C[C@@H](C2)c2cccc(=O)n2C3)C(C)C)c1 | . | . | . | / | / | .
CCOC(=O)c1ccc(N=C(C)c2c(O)[nH]c(=O)[nH]c2=O)cc1 | . | . | . | . | / | .
c1ccc2sc(C3(NCC4CC4)CCCCC3)cc2c1 | / | / | . | / | . | /
CCOc1ccc(S(=O)(=O)O)c2cccnc12 | / | / | 71µM | / | .[12.7 µM] | /
CCS(=O)(=O)N1CCN(C2CCC(C)CC2)CC1 (centres undefined) | ? | 56µM | . | . | 5.6µM | 6.3µM
O=c1[nH]c(=S)n(-c2ccccc2)c(O)c1/C=N/N1CCCCC1c1cccnc1 (centres undefined) | . | ? | 50µM | / | 8.9µM | .
CCOC(=O)c1c(/N=C/C2C(=O)NC(=O)NC2=O)sc2c1CCC2 | . | . | 35µM | . | ? | .
Cc1cccc(N=C2c3cc([N+](=O)[O-])ccc3-c3c2cc([N+](=O)[O-])cc3[N+](=O)[O-])c1 | 2.8µM | / | / | / | / | 3.5µM
O=Cc1cn(Cc2c(F)cccc2Cl)c2ccccc12 | . | . | 50µM | / | . | .
CC(C)CN1CCCC2(CCN(C(=O)Oc3ccccc3)CC2)C1 | / | / | . | / | .[12.7 µM] | /
O=C1C(=Cc2ccccc2)N2CCC1CC2 | . | / | / | / | / | .
N[C@@H](CCl)C(=O)O | . | / | / | / | 21µM | ?
C=C(C)Cn1c(-c2cccs2)n[nH]c1=S | . | . | . | . | 14µM | 5.6µM
O=C1CCCC2[C@@H]3CCCN4CCC[C@@H](CN12)C34 (some centres undefined) | / | / | . | / | / | /
COc1cc(CNC(=O)CCCC/C=C/C(C)C)ccc1O | . | . | . | . | . | .
COc1cc(C(c2c(C)[nH]n(-c3ccccc3)c2=O)c2c(C)[nH]n(-c3ccccc3)c2=O)cc(OC)c1OC | . | 45µM | . | . | .[0.501 µM] | ?
COc1cccc(CNCCc2c[nH]c3ccccc23)c1 | . | 79µM | . | / | .[2.33 µM] | 3.5µM
CN[C@@H]1C[C@@]2(C)O[C@@H]([C@@H]1OC)n1c3ccccc3c3c4c(c5c6ccccc6n2c5c31)C(=O)NC4 | / | / | . | / | . | /
CC[C@@]1(O)C(=O)OCc2c1cc1n(c2=O)Cc2cc3c(NC(=O)CN)cccc3nc2-1 | . | ? | 56.2µM | . | ? | .
CN1CCc2cc3c(cc2[C@@H]1[C@@H]1OC(=O)c2c1ccc1c2OCO1)OCO3 | / | / | . | / | .[21.5 µM] | /
SMILES | HP1b chromo inh | BAZ2B block | Sfp PPTase inh | L3MBTL1 inh | G9a inh | JMJD2A Tudor inh
CNC(CC(C)C)C(=O)NC1C(=O)NC(CC(N)=O)C(=O)NC2C(=O)NC3C(=O)NC(C(=O)NC(C(=O)O)c4cc(O)cc(O)c4-c4cc3ccc4O)C(O)c3ccc(c(Cl)c3)Oc3cc2cc(c3OC2OC(CO)C(O)C(O)C2OC2C[C@](C)(N)C(O)C(C)O2)Oc2ccc(cc2Cl)C1O (some centres undefined) | . | . | / | . | .[12.7 µM] | .
CC(=NNC(=S)N1CC2CCC(CC2)C1)c1nccs1 | ? | / | / | / | / | 20µM
C[C@@]12CC[C@H]3[C@@H](CC[C@@H]4C[C@H]5S[C@H]5C[C@]43C)[C@H]1CC[C@H]2O | / | / | . | / | .[21.5 µM] | /
CN1CC(C(=O)c2ccc(Cl)cc2)C(c2ccccc2)C1 (centres undefined) | . | . | . | / | 45µM | .
C/C(=N\NC(=O)c1ccccc1)c1c(O)n(Cc2ccccc2)c(=O)[nH]c1=O | . | . | . | / | . | .
Nc1c(C(=O)NCc2ccco2)c2nc3ccccc3nc2n1Cc1ccccc1 | . | . | 45µM | . | ? | .
O=c1c2cc(N3CCOCC3)ccc2[nH]c(=S)n1Cc1ccc(Cl)cc1 | . | . | 16µM | / | . | .
Cc1ccc(S(=O)(=O)N2CCCCC2)cc1NC(=O)CN1CC=C(c2ccccc2)CC1 | . | . | . | . | . | .
O=C(c1c[nH]cc1-c1ccccc1)c1cccc2ccccc12 | ? | 25µM | . | ? | 25µM | .
C[C@@H]1O[C@H](O[C@@H]2C[C@@H](O)[C@]3(CO)[C@H]4[C@H](O)C[C@]5(C)[C@@H](C6=CC(=O)OC6)CC[C@@]5(O)[C@@H]4CC[C@]3(O)C2)[C@@H](O)[C@H](O)[C@H]1O | / | / | . | / | / | /
CC1CC(OP(O)(=S)c2ccc(N(C)C)cc2NC(=O)c2cccs2)CC(C)(C)C1 (centres undefined) | ? | 50µM | 10µM | / | 4µM | 56µM
COc1ccc(NC(=O)CSc2oc(-c3cccs3)nc2S(=O)(=O)c2ccccc2)c(OC)c1 | ? | . | / | / | ? | ?
COc1cc(/C=C/C(=O)c2c(O)n(CCc3ccccc3)c(=O)[nH]c2=O)ccc1O | . | . | . | . | 45µM | .
Cc1cc(-c2cc(C)c(N)c(C)c2)cc(C)c1N | ? | / | / | / | / | 50µM

Assay outcomes from PubChem.
